Screening data: PubChem BioAssay, SRMLSC
This is a sample that favours compounds with a hit; in the whole collection about 6.3% have one here.
A340 absorber = compound absorbs light at 340 nm; 65,000 tested, under 10 active; AID 708; fold change at 10 µM; compound absorbance at 340 nm, fold over control;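 active = at 10 µM dose, initial 340 nm absorbance at least 2 fold that of control wells; inactive = change under 2 fold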;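 also: initial absorbance extrapolated from kinetic A340 decline of NADH oxidation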
Spn MK inh = blocks S. pneumoniae mevalonate kinase; purified MK, PK/LDH-coupled NADH absorbance 340 nm; inhibition, % at 10 µM; hit rate 0.48% among 65,000; AID 555;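 active = ranked among the strongest by inhibition in the single 10 µM screen, a fixed top-ranked set picked for dose follow-up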
Autofluor 339 = intrinsic fluorescence of library compounds, ex339/em460 – biochemical, MLSMR library, data from DPM-DC assay, artefact control, profiling panel; compound autofluorescence, ex339/em460 nm, NADH buffer; stronger effect = higher value; 1 = no-compound wells, NADH background; fluorescence fold increase at 10 µM; hit rate 5.5% among 65,000;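 active = at 10 µM, mean starting fluorescence two-fold or more over control wells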;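 also: signal is the first read of a kinetic run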
NADH coupling = inhibition of NAD/NADH coupling enzymes, library profiling | coupled PK/LDH NADH assays, four targets | IC50, µM (doses to about 10 µM) | hit rate 0.02% among 65,000 | AID 774;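 active = single-dose screening hits from any of four coupled enzyme assays that gave an IC50 when retested across doses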;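 also: the DPM-DC format reads NADH fluorescence rather than 340 nm absorbance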
DPM-DC inhibit = inhibitors of Streptococcus pneumoniae diphosphomevalonate decarboxylase; calls only at 10 µM; hit rate 0.49% among 65,000; purified DPM-DC, PK/LDH coupled NADH fluorescence;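 active = the 320 compounds with the highest percent inhibition in the single-dose primary screen, excluding strongly autofluorescent ones, cut at about 32% in these data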;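 also: kinetic rate of NADH fluorescence loss reporting ADP formed by the decarboxylase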
Spn PMK inh = S. pneumoniae PMK inhibition | hit rate 0.49% among 65,000 | AID 539 | purified PMK, PK/LDH-coupled NADH absorbance 340 nm | inhibition, % at 10 µM;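 active = top-ranked compounds by inhibition in the single 10 µM screen, taking a fixed number of the strongest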
Of the large screens only hits and unclear results are named; the others gave an inactive call.

O=C1CCCc2c1[nH]c1ccc(CN3CCCCC3)cc21	Autofluor 339 2.1 (not shown: DPM-DC inhibit)
CC(C)c1cc(NC(=O)CSc2nnc(-c3ccccc3F)n2C)on1	none
O=C(Nc1cc(Cl)ccc1O)c1cc2n(n1)C(C(F)(F)F)CC(c1ccc3c(c1)OCO3)N2 (configuration not stated)	none
CC(=O)c1cccc(NC(=O)C2CCCC2)c1	none
Cc1cccc2[nH]c3c(=O)n(CCN4CCNCC4)cnc3c12	Autofluor 339 2.5
O=c1c2cc3c(cc2[nH]c(=S)n1CCN1CCOCC1)OCO3	none
CCCCn1c(=O)n(C)c(=O)c2c(C(F)(F)F)cc(-c3ccncc3)nc21	Autofluor 339 2.1 (not shown: DPM-DC inhibit)
O=C(Nc1ccc(-c2noc(COc3ccccc3Cl)n2)cc1)c1ccco1	Spn PMK inh 32.0
CC(C)OCCCn1c(=S)[nH]c2cc3c(cc2c1=O)OCO3	none
CCOC(=O)N1CCN(c2ncnc3c2[nH]c2ccc(OC)cc23)CC1	Autofluor 339 2.49 (not shown: DPM-DC inhibit)
Cc1noc(NS(=O)(=O)c2ccc(NC(=O)CSc3nc4ccccc4s3)cc2)c1C	none
CCN(CC)CCOC(=O)c1c(C)n(C)c2ccc(OC)cc12	none
COc1ccc(OC)c(C(=O)CSc2nnc(-c3ccc(OC)c(OC)c3)o2)c1	Autofluor 339 2
O=C(COc1ccccc1)Nc1ccc(Cl)c(-c2nc3ncccc3o2)c1	none
COC(=O)c1c(S(N)(=O)=O)c2ccccc2n1C	Autofluor 339 2.08 (not shown: DPM-DC inhibit)
O=C(Nc1ccc2oc(-c3ccccc3)nc2c1)c1ccc2c(c1)OCCO2	Autofluor 339 3.2
CCC(=O)Nc1c(OC(=O)CC)ccc2c(C)cc(=O)oc12	Autofluor 339 2.13 (not shown: DPM-DC inhibit)
CCC(NC(=O)c1ccccc1O)c1ccccc1 (configuration not stated)	Autofluor 339 3.7 (not shown: DPM-DC inhibit)
COc1ccc(C)cc1NC(=O)C1CCCN(S(=O)(=O)c2c(C)noc2/C=C/N(C)C)C1 (configuration not stated)	none
CCOc1cc(C2Nc3ccccc3C(=O)N2c2ccccc2OC)ccc1O (configuration not stated)	Autofluor 339 2.5 (not shown: DPM-DC inhibit)
CCOC(=O)c1cnn2c(C(F)(F)F)cc(-c3ccco3)nc12	Autofluor 339 4.3 (not shown: DPM-DC inhibit)
Cc1cc(C)n(-c2nc3c(c(=O)n(C)c(=O)n3C)n2Cc2cccc(Br)c2)n1	none
O=C(Nc1ccccc1C(F)(F)F)N1CCN(c2ccc3nncn3n2)CC1	none
O=C(c1cccn2c(=O)c3ccc(Cl)cc3nc12)N1CCN(Cc2ccc3c(c2)OCO3)CC1	Autofluor 339 4.92 (not shown: DPM-DC inhibit)
CCOC(=O)N1CCN(c2ncnc3c2oc2nc(C)c4c(c23)CC(C)(C)OC4)CC1	none
COc1ccc2cnn(CCOc3ccccc3)c(=O)c2c1OC	none
O=C(CSc1ccc(-c2nc3ccccc3[nH]2)cn1)N1CCN(C(=O)c2ccco2)CC1	Autofluor 339 2.13 (not shown: DPM-DC inhibit)
O=C(CCn1c(=O)c2sccc2n(Cc2cc(=O)n3ccccc3n2)c1=O)NCc1ccco1	Autofluor 339 2.2
Cc1nc(N)c(C#N)c(-c2ccccc2)c1C	none
CCC1(CC)C(=O)N(C)C(=O)NC1=NCc1ccccc1	none
COc1cc2c(C(=O)NCc3ccccn3)cn(C)c(=O)c2cc1OC	none
COC(=O)c1ccc(C(=O)OC)c(NS(=O)(=O)c2ccc(NC(C)=O)cc2)c1	Autofluor 339 2.2 (not shown: DPM-DC inhibit)
O=C(NCC1CCS(=O)(=O)C1)NCC1CCS(=O)(=O)C1 (configuration not stated)	none
N#CCCN(Cc1cccnc1)C(=O)c1ccc(S(=O)(=O)N2CCOCC2)cc1	none
COc1cccc(N2C(=O)C3CCCN3C2c2ccc(Cl)cc2)c1 (configuration not stated)	none
COc1cccc(C2NC(=O)NC(C)=C2C(=O)OCCSC)c1OC (configuration not stated)	none
Cc1cc(=O)oc2c(CN(C)Cc3ccccc3)c(O)ccc12	Autofluor 339 3.6 (not shown: DPM-DC inhibit)
Cc1cccc(S(=O)(=O)Nc2nc3ccccc3nc2NCc2ccco2)c1	none
c1ccc(-c2nn3c(Cn4nnc5ccccc54)nnc3s2)cc1	none
CS(=O)(=O)N(CC(=O)O)c1cc(Cl)cc(Cl)c1	none
COc1ccc(-c2cc(C(F)F)n3ncc(C(=O)NCC4CCCO4)c3n2)cc1 (configuration not stated)	Autofluor 339 2.99 (not shown: DPM-DC inhibit)
O=C(Oc1nsnc1N1CCOCC1)N1CCOCC1	none
COCC(=O)N(C)c1nnc(-c2ccccn2)s1	Autofluor 339 2
O=C(Nc1ccncc1)c1cc2ccccc2oc1=O	none
CCOC(=O)CN(C(=O)CSc1nnc2c(n1)[nH]c1ccc(OC)cc12)c1ccc(F)cc1	none
COc1ccc(C2(C)NC(=O)N(Cc3cc(Cl)cc4c3OCOC4)C2=O)cc1OC (configuration not stated)	Spn PMK inh 31
COCCn1nnnc1C(C(C)C)N(Cc1cccnc1)Cc1cc2cc(OC)ccc2[nH]c1=O (configuration not stated)	Autofluor 339 2.4
Cc1noc(C)c1S(=O)(=O)NCc1ccc2c(c1)OCO2	none
CC(C)Oc1cc2oc(=O)c3c(c2cc1Cl)CCC3	Autofluor 339 2.31
O=c1c2cc(N3CCOCC3)ccc2[nH]c(=S)n1CCCN1CCCCCC1	Autofluor 339 2.9
CCCc1cc(NCCN2CCOCC2)n2c(nc3ccccc32)c1C#N	Autofluor 339 2.34 (not shown: DPM-DC inhibit)
CCc1cc2c(=O)c(-c3nc4ccccc4[nH]3)coc2c(CN2CCC(C)CC2)c1O	none
Cc1cc(NC(=O)CSc2ccc3nnc(-c4ccc(F)cc4)n3n2)no1	none
COc1ccc(-n2c(SCc3nnc(-c4ccccc4)o3)nnc2-c2ccccc2)cc1	Spn PMK inh 26
Fc1ccc2[nH]c3c(N4CCN(c5ccccc5)CC4)ncnc3c2c1	none
COc1ccc(Cl)cc1NC(=O)C1CCCN(S(=O)(=O)c2cccc3nonc23)C1 (configuration not stated)	Spn MK inh 54
c1csc(-c2nnc(-c3ccc(N4CCOCC4)cc3)o2)c1	Autofluor 339 3.7 (not shown: DPM-DC inhibit)
CCc1nnc2sc(-c3ccc(NC(=O)c4ccc5c(c4)OCCO5)cc3)nn12	Autofluor 339 3.88 (not shown: DPM-DC inhibit)
Cc1cnc(N)c2c(=O)oc3ccccc3c12	Autofluor 339 2.1 (not shown: DPM-DC inhibit)
CCOc1c(C(N)=O)c(-c2ccccc2)c2c(=O)[nH]c3ccccc3n12	Autofluor 339 3.8 (not shown: DPM-DC inhibit)
O=C(NC1=NCCS1)c1ccc(-c2ccc(Cl)cc2)o1	Autofluor 339 2.09 (not shown: DPM-DC inhibit)
CCCCOc1ccccc1C1NC(=O)NC(C)=C1C(=O)OCCOC (configuration not stated)	none
CNc1oc(-c2ccco2)nc1C#N	Autofluor 339 4 (not shown: DPM-DC inhibit)
Cc1ccc(S(=O)(=O)Cn2nnnc2CN(Cc2ccco2)CC2CCCO2)cc1 (configuration not stated)	none
